The values below come from PubChem BioAssay AID720518 (National Center for Advancing Translational Sciences (NCATS), 2013).

Results filed as inconclusive are left out. Where a call stands in place of a potency, no number is given. Calls of active or inactive are those of the source. Calls follow the shape of the full dose curve.

This assay in a line: qHTS for Inhibitors of Cell Surface uPA Generation: Wild-type Protective Antigen (WT-PrAg) Counterscreen for Cherry-picked Compounds. Conditions: cells, WT protective antigen toxicity counterscreen; series mostly up to 115 µM.
For `O=C(COc1ccccc1F)NCC(c1ccc(F)cc1)N1CCOCC1` (centres undefined), the Potency entry was “inactive”.
Turning to `C[C@H](CO)N1C[C@H](C)[C@@H](CN(C)C(=O)Nc2ccccc2)Oc2c(NS(=O)(=O)c3ccccc3)cccc2C1=O`, the Potency result is “inactive”.
The result for `Cn1c(=O)n(CC(=O)O)c(=O)c2c1nc1n2CCCN1CCc1ccccc1` reads “inactive”; that for `O=C(NNC(=O)c1cccc(-n2cccc2)c1)c1ccc(F)cc1`, “inactive”.
